Source: PubChem
TRb SRC2 PPI – disrupts binding of human TR beta to SRC2 | AID 1469 | Potency, µM (highest dose often 106 µM), hits mostly inhibitors | P10828 | 280,000 compounds, 0.065% hits | TRbeta-SRC2 peptide binding, fluorescence polarization; receptor liganded with 1 µM T3; further: nearly all actives have a fitted effect of over 50% in size
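Human TRb ligand-binding domain (0.6 uM) is mixed with 20 nM Texas Red SRC2 peptide and 1 uM T3; after compound addition and 5 hr at ambient temperature, polarization is measured and normalized to unbound and bound controls.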
RGS12 GoLoco inh – blocks human Gai1 binding to RGS12 GoLoco peptide, red readout. 230,000 compounds, 0.44% hits. P63096. Gai1:RGS12 GoLoco peptide FP, rhodamine, 10 min. Potency, µM (series often up to 61.6 µM), hits mostly inhibitors; active means well fitted inhibition curve with a large enough effect, not every such curve was filed as active; inactive means no such curve, though single readings can be large or run the other way; further: nearly all actives have a fitted effect of over 30% in size
APE1 inh – blocks human APE1 abasic DNA cleavage. P27695. recombinant APE1, TAMRA/BHQ-2 abasic DNA cleavage fluorescence. Potency, µM (titrated, usually from 65.8 µM), hits mostly inhibitors. 350,000 compounds, 0.35% hits; further: nearly all actives have a fitted effect of over 55% in size
Target sequence (P27695 whole entry, looked up): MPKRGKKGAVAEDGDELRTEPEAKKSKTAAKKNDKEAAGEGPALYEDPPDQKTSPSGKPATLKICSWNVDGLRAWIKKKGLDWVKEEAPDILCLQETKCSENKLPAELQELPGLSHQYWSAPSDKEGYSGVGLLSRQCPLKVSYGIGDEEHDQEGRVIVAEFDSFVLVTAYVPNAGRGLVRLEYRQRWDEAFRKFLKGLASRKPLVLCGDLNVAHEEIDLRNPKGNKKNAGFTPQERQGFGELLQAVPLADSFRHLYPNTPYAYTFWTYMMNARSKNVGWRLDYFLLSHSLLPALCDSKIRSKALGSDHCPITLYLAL
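Quantitative HTS: incision of a TAMRA/BHQ-2 double-stranded substrate bearing a tetrahydrofuran abasic site by 0.75 nM APE1 raises fluorescence. Substrate 50 nM final, added after 15 min compound preincubation at room temperature; progress as third-minus-first kinetic read difference.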
TexasRed fluor – counter-screen for TRb-SRC2 inhibitors: fluorescence interference. TRb/SRC2 Texas Red total fluorescence interference. Potency, µM (titrated, usually from 106 µM). 280,000 compounds, 0.29% hits. AID 1479; active means well fitted curve in either direction with a large enough effect; inconclusive means small, poorly fitted or top-dose-only effect
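Human TRb ligand-binding domain at 0.6 uM with 20 nM Texas Red SRC2 peptide in Tris buffer containing 1 uM T3 and 5% DMSO, incubated with compound 5 h at ambient temperature. Total fluorescence (555/632 nm) calculated as parallel + 2 × perpendicular.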
BLM helicase inh – blocks DNA unwinding by human BLM helicase; P54132; recombinant BLM DNA unwinding, fluorescence dequenching; Potency, µM (highest dose often 56.1 µM), hits mostly inhibitors; 350,000 compounds, 0.2% hits; AID 2528; further: nearly all actives have a fitted effect of over 35% in size
RECQ1 inh – inhibitors of human RECQ1 DNA helicase | RECQ1 DNA unwinding, red fluorescence kinetic read | Potency, µM (highest dose often 57.3 µM), most hits filed as inhibitors | 240,000 compounds, 0.54% hits; further: nearly all actives have a fitted effect of over 30% in size
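RECQ1T1 50 nM; forked duplex (20 bp + 30-nt ss tails) 200 nM, ATP 2 mM final; pH 8.0, 2 mM MgCl2, 2.5 ug/ml poly(dI-dC); 15 min compound preincubation; discontinuous kinetic read over 2 h at RT.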
Hits are given with their value; [ ] = another dose, or the depositor's remark. Sampled rows, rich in hits. Any-hit rate of the full collection: about 0.9%. Unless noted, the call rests on the fitted dose curve; in most records, active means well fitted curve in the direction sought with a large enough effect; inconclusive means small, poorly fitted or top-dose-only effect, or another doubt; inactive means no such curve, though single readings can be large; an effect the other way counts as inactive or inconclusive.

How did CCOC(=O)c1c(C)c(C(=O)NCCc2ccc(OC)cc2)c(C)n1C do in these assays?
TRb SRC2 PPI: inactive; TexasRed fluor: inactive; BLM helicase inh: inactive

What do the screens show for `[O-][n+]1onc2c1CCC(=N/O)/C2=N\Nc1ccccc1`?
TRb SRC2 PPI: inactive; RGS12 GoLoco inh: 14.1µM; APE1 inh: inconclusive; TexasRed fluor: inconclusive; BLM helicase inh: 31.6µM; RECQ1 inh: inconclusive

How did C/C(=N\NC(=O)c1cc2ccccc2cc1O)c1cc2ccccc2o1 do in these assays?
TRb SRC2 PPI: inconclusive; RGS12 GoLoco inh: 25.1µM; APE1 inh: inactive; TexasRed fluor: 39.8µM[quencher]; BLM helicase inh: inactive; RECQ1 inh: inconclusive

How did N#C/C(=C\c1ccc(O)c(O)c1)C(=O)NCCCc1ccccc1 do in these assays?
TRb SRC2 PPI: inactive; RGS12 GoLoco inh: inactive; APE1 inh: inactive; TexasRed fluor: inactive; BLM helicase inh: inconclusive; RECQ1 inh: 16µM

What do the screens show for `COc1ccccc1N1C(=O)C2CC(C)=C(C)CC2C1=O` (stereo unspecified)?
TRb SRC2 PPI: inactive; RGS12 GoLoco inh: inactive; APE1 inh: inactive; TexasRed fluor: inactive; BLM helicase inh: inactive; RECQ1 inh: inactive

What do the screens show for `COc1ccc(/C=C2\CCn3c2nc2cc(C(=O)O)ccc2c3=O)cc1O`?
TRb SRC2 PPI: inconclusive; RGS12 GoLoco inh: inactive; APE1 inh: inactive; TexasRed fluor: 0.316µM[quencher]; BLM helicase inh: inactive; RECQ1 inh: inactive

How did COc1ccc(N=Nc2[nH]c3ccc(C)cc3c2O)cc1 do in these assays?
TRb SRC2 PPI: inactive; RGS12 GoLoco inh: 3.2µM; APE1 inh: inactive; TexasRed fluor: inactive; BLM helicase inh: inactive; RECQ1 inh: inactive

Results for Cc1ccc(N=Nc2[nH]c3ccccc3c2O)cc1 ?
TRb SRC2 PPI: inactive; RGS12 GoLoco inh: 13µM; APE1 inh: inactive; TexasRed fluor: inactive; BLM helicase inh: inactive; RECQ1 inh: inactive

What do the screens show for `CN=c1scc(-c2ccco2)n1/N=C/c1ccc(O)c(O)c1`?
TRb SRC2 PPI: inactive; RGS12 GoLoco inh: inactive; APE1 inh: inconclusive; TexasRed fluor: inactive; BLM helicase inh: inactive; RECQ1 inh: inactive

Results for Cc1cccc(C)c1NC(=O)Cn1c(SCC(=O)NCc2ccccc2)nc2ccccc21 ?
TRb SRC2 PPI: inactive; TexasRed fluor: inactive; BLM helicase inh: inactive

How did COc1ccc(S(=O)(=O)Cc2ccc(C(=O)NC3CCCCC3)o2)cc1 do in these assays?
TRb SRC2 PPI: inactive; APE1 inh: inactive; TexasRed fluor: 5.62µM[quencher]; BLM helicase inh: inactive

What do the screens show for `c1ccc(C(O[C@H]2CCCN(CCc3ccc4c(c3)OCO4)C2)c2ccccc2)cc1`?
APE1 inh: inactive

Results for CCOc1ccc(N2C(=O)N(Cc3c(F)cccc3Cl)c3ccccc3S2(=O)=O)cc1 ?
TRb SRC2 PPI: inactive; TexasRed fluor: inactive; BLM helicase inh: inactive

Results for C/C(CC(=O)N1CCN(C=O)CC1)=N\NC(=O)c1cc2ccccc2cc1O ?
TRb SRC2 PPI: inactive; RGS12 GoLoco inh: inactive; APE1 inh: inactive; TexasRed fluor: 44.7µM[quencher]; BLM helicase inh: inactive; RECQ1 inh: 28.2µM

How did COc1cccc(NC(=O)CN(C)C(=O)c2cc(-c3ccco3)nc3ccccc23)c1 do in these assays?
APE1 inh: 10.6µM

Results for Cc1ccc(-c2nnc(SCC(=O)NC3CCCC3)nc2-c2ccc(C)cc2)cc1 ?
TRb SRC2 PPI: inactive; TexasRed fluor: inactive; BLM helicase inh: inactive

Results for Cc1snc(SCC(=O)c2ccc([N+](=O)[O-])cc2)c1C#N ?
TRb SRC2 PPI: inactive; RGS12 GoLoco inh: 14µM; APE1 inh: inactive; TexasRed fluor: inactive; BLM helicase inh: inactive; RECQ1 inh: inactive

How did Oc1ccc(C2Oc3cc(O)cc(O)c3CC2O)cc1 (stereo unspecified) do in these assays?
TRb SRC2 PPI: inactive; RGS12 GoLoco inh: inactive; APE1 inh: inactive; TexasRed fluor: inactive; BLM helicase inh: inactive; RECQ1 inh: inactive

Results for O=C(CCC1N=C2c3ccccc3N=C(SCc3cccc(Cl)c3)N2C1=O)NCc1cccs1 (stereo unspecified) ?
TRb SRC2 PPI: inactive; TexasRed fluor: inactive; BLM helicase inh: inactive

How did CNc1ccc(Br)cc(C(=O)/C=C/c2cc(OC)ccc2OC)c1=O do in these assays?
TRb SRC2 PPI: inactive; RGS12 GoLoco inh: inactive; APE1 inh: inactive; TexasRed fluor: inactive; BLM helicase inh: inactive; RECQ1 inh: inactive

Results for O=C(Cl)c1ccc(C(=O)Cl)cc1 ?
TRb SRC2 PPI: inactive; TexasRed fluor: inactive

How did CCOc1ccc(-n2c(=O)c3c(C)c(C)sc3n(CC(=O)NCCc3ccccc3)c2=O)cc1 do in these assays?
TRb SRC2 PPI: inactive; TexasRed fluor: inactive; BLM helicase inh: inactive

Results for CN(/N=C/c1ccc(N(C)C)cc1)C1=NS(=O)(=O)c2ccccc21 ?
APE1 inh: 23.8µM; BLM helicase inh: inactive

What do the screens show for `Cc1ccc(NC(c2nnc(-c3ccccc3)o2)c2ccccc2F)c([N+](=O)[O-])c1` (stereo unspecified)?
TRb SRC2 PPI: inactive; TexasRed fluor: 251µM[quencher]; BLM helicase inh: inactive
